# In the supplement of paper PMC12632987:
# The full ranking holds about 2,300 sequences; the median of “median log2 fold change of GCK-ALFA target abundance (FLAG IP / Myc IP barcode read proportion)” is about 0.095, and the lowest 2% start at about -0.47. The sample as a whole holds a higher share of the lowest values than the screen did.
# B1: LC3A_28_1195 (protein)
# chain: SLAEETIKKIREQAKKALEEGDGAVIEVNISKELSDEGIDKILETIKEEAAKLADLESVSIIINVESGVSQENIDKIADTGEEIEEKYPNVTVIIALDED
# B2: LC3A_28_898 (protein)
# chain: MSALESAEAALAAVRAAVAAGDQAPLVLEVKAPSTEEDTEKLIELLEEIAREASQLTGVTIVIDIDESVSEENQQKLIDKAEELEKKYPNVTVIIALPES
# B3: LC3A_28_683 (protein)
# chain: SETDESIEKALKKAKEALEKGKPEVIEIKVSGDTTEEELEKILEALEEIAEIANKVPGSAIIIDIDADLPQEFRDKLIDKAEELEEKYPNVTIIFALEER
# B4: LC3A_free_0_2122 (protein)
# chain: KKTVVEVVVILDESTSKETAEEIYEKLKEKAEELAKEAGAEVESSLSEVDGSYIITIKITLPTDDIDKALELEDKLVETAEEIAKEAGVEATIYSSVYLE
# B5: LC3A_3_1412 (protein)
# chain: LEERREALLAELRAAGWSEETLAAVEELLEALLARGAEEEAERALELLRAARDLPSERLLEVVEEALRALREEGLSPEEVIALLEELLRVARAEQEIEEL
# B6: LC3A_28_1281 (protein)
# chain: SEIEEEIERAIKEAKEAKEKGEPAVIEIEVPGDATEEEIEKVIKGLEEIAEILKDIPNQAIVINVDSGVKEEHIDKLVDKAEEIEEKYPNVTVIIALDED
# B7: LC3A_3_1385 (protein)
# chain: MEEEMEKTLERLREAGHSEETIEAARKALEALIEKGYENSAKTFIELLDELIHLPDELLLELFEDVLELIETEDIDEETLTEKIKEIASVYKNESEIEEL
# B8: LC3A_free_26_2139 (protein)
# chain: EKFVDIYLIDEAIDALEKAKELAKKIEGIGEKLVKLLEEALKLIEKETLESLEKAIKILKEIKELIEKDKTIDEETKKELLELVTKALEKVEEVVKIMKE
# Target: MAP1LC3A, Q9H492
# Test: median log2 fold change of GCK-ALFA target abundance (FLAG IP / Myc IP barcode read proportion) (log2 ratio); each designed protein is fused to an ALFA-tag nanobody in HEK293 cells to bring the named protein to FLAG-tagged glucokinase (GCK); Myc marks an untargeted standard; higher = target protein stabilised (more abundant)
# Settings: target protein: 3xFLAG-MCP-GCK-ALFA reporter; HEK293 landing pad (RPLP)
# Procedure, shortened: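 HEK293 landing-pad cells received a recombined binder library fused to the ALFA nanobody and were induced with 2 μg mL^−1 doxycycline, then transfected with a plasmid encoding a FLAG-tagged target and a Myc-tagged standard. Lysates were collected after 48 h for anti-FLAG and anti-Myc immunoprecipitation, and the circular RNA barcodes were reverse transcribed, amplified and sequenced. Target abundance for each binder is the median log2 ratio of FLAG to Myc barcode read proportions. Barcodes had to reach a proportion of at least 10^−7 in both replicates, each binder needed at least 3 barcodes per replicate, a pseudocount of 10^−6 was applied, and the two replicates were pooled.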
row,Binder,median log2 fold change
1,B1,0.229
2,B2,0.201
3,B3,-0.521
4,B4,-0.221
5,B5,0.243
6,B6,-0.286
7,B7,0.082
8,B8,0.132
